# Data taken from PubChem BioAssay AID624405 (Broad Institute, 2012).
# Out of some 1,900 compounds screened, about 250 (13%) were called active. Inconclusive results (about 4%) are left out.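 Rule for the calls: active = fitted curve reaches 40% rescue activity at or below the top valid dose, in every test run; inconclusive = test runs disagree, some active and some inactive; inactive = every run misses the threshold or moves the wrong way.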 The list is a sample of the results. Entries with a potency or affinity are not part of this list.
# Test: rescue of simvastatin-induced ATP loss – cell-based, C2C12 myotubes, ATP luminescence, cherry pick, dose response (AID 624405);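 note: myotubes are challenged with simvastatin at 10 µM to lower ATP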
# Details: 48 h, scaled: DMSO wells 0, geranylgeraniol wells 100; series mostly up to 19.5 µM
row,SMILES,outcome
1,C[C@H]1CN([C@@H](C)CO)C(=O)c2cccc(NC(=O)Nc3ccc4c(c3)OCO4)c2O[C@H]1CN(C)S(=O)(=O)c1ccc(Cl)cc1,inactive
2,C[C@@H]1CCCCO[C@@H](CN(C)CC2CCCCC2)[C@@H](C)CN([C@H](C)CO)C(=O)c2cc(NS(=O)(=O)c3ccc(F)cc3)ccc2O1,inactive
3,Cc1ccc(C(=O)NNC(=O)C2CCN(Cc3ccc(Cl)c(Cl)c3)CC2)cc1,inactive
4,C[C@@H]1CN([C@H](C)CO)C(=O)Cc2cc(NS(=O)(=O)c3ccc(Cl)cc3)ccc2O[C@H]1CN(C)Cc1ccc2c(c1)OCO2,inactive
5,C[C@@H]1CN([C@H](C)CO)C(=O)Cc2cc(NS(=O)(=O)c3ccc(Cl)cc3)ccc2O[C@@H]1CN(C)Cc1ccc(C(F)(F)F)cc1,inactive
6,C[C@@H]1CN([C@H](C)CO)C(=O)Cc2cc(NS(=O)(=O)c3ccc(F)cc3)ccc2O[C@H]1CN(C)CC1CCCCC1,inactive
7,COc1ccc(S(=O)(=O)Nc2ccc3c(c2)CC(=O)N([C@@H](C)CO)C[C@H](C)[C@@H](CN(C)Cc2ccccc2)O3)cc1,inactive
8,C[C@H](CO)N1C[C@H](C)[C@@H](CN(C)CC2CCCCC2)Oc2ccc(NS(=O)(=O)c3ccc(Cl)cc3)cc2CC1=O,inactive
9,COc1ccc(CN(C)C[C@H]2Oc3ccc(NS(=O)(=O)c4ccc(F)cc4)cc3CC(=O)N([C@H](C)CO)C[C@H]2C)cc1,inactive
10,COc1ccc(S(=O)(=O)Nc2ccc3c(c2)C(=O)N([C@H](C)CO)C[C@@H](C)[C@H](CN(C)S(=O)(=O)c2ccc(F)cc2)OCCCC[C@@H](C)O3)cc1,inactive
11,CCn1c(CSc2nc3ccccc3[nH]2)n[nH]c1=S,inactive
12,COc1ccc(S(=O)(=O)Nc2ccc3c(c2)CC(=O)N([C@@H](C)CO)C[C@@H](C)[C@H](CN(C)Cc2ccc(Oc4ccccc4)cc2)O3)cc1,inactive
13,COc1cc(C)c(C(C)C)cc1S(=O)(=O)NCCCn1ccnc1,inactive
14,COC(=O)c1sc(S(=O)(=O)Nc2ccc3cn[nH]c3c2)c(C(=O)OC)c1C,inactive
15,C[C@H](CO)N1C[C@H](C)[C@H](CN(C)S(=O)(=O)c2ccccc2)OCCCC[C@H](C)Oc2ccc(NS(C)(=O)=O)cc2C1=O,inactive
16,COc1ccc(-n2c(SCC(=O)N3CCCCC3)nc(O)cc2=O)cc1,inactive
17,CCOC(=O)N1CCN(C(=O)C2CC(c3ccccc3OC)=NO2)CC1 (stereo unspecified),inactive
18,COc1cc2oc3ccccc3c2cc1N(CC(=O)N1CCCCC1)S(=O)(=O)c1ccc(C)cc1,inactive
19,Cn1ncc(Cl)c1C(=O)Nc1cccnc1,inactive
20,O=C(O)C1CCCCC1C(=O)Nc1ccccn1 (stereo unspecified),inactive
21,CC1CCN(C(=O)c2cc(F)c(F)cc2Cl)CC1,inactive

row,SMILES,outcome
1,CCCCCCC(=O)N1CCN(c2cc3c(cc2F)c(=O)c(C(=O)O)cn3CC)CC1,inactive
2,CCOc1ccccc1Nc1nc(N)nc(Cl)c1CC,inactive
3,O=C(NCc1cccnc1)C1CC(=O)N(CCc2ccccc2)C1 (stereo unspecified),inactive
4,CCOC(=O)N1CCN(c2c(N3CCN(c4cc(C)ccc4C)CC3)c(=O)c2=O)CC1,inactive
5,C[C@H]1CN([C@@H](C)CO)C(=O)c2cccc(NS(=O)(=O)c3cccs3)c2O[C@@H]1CN(C)Cc1ccc(Oc2ccccc2)cc1,inactive
6,C[C@H](CO)N1C[C@H](C)[C@@H](CN(C)Cc2ccc3c(c2)OCO3)Oc2ccc(NS(=O)(=O)c3ccc(F)cc3)cc2CC1=O,inactive
7,COc1ccc(OC)c(CNC(=O)C2CCCN(c3nc4ccccc4o3)C2)c1 (stereo unspecified),inactive
8,CCCS(=O)(=O)N1CCCC(C(=O)N2CCN(c3ccccc3)CC2)C1 (stereo unspecified),inactive
9,CN(C)c1nc(Oc2ccc(C(=O)OCC(=O)Nc3ccccc3)cc2)nc(N(C)C)n1,inactive
10,COc1ccc(C#Cc2ccc3c(c2)O[C@H](CN(C)C(=O)Nc2cccc(OC)c2)[C@@H](C)CN([C@H](C)CO)S3(=O)=O)cc1,inactive
11,C[C@H](CO)N1C[C@H](C)[C@H](CN(C)C(=O)Cc2ccccc2)OCCCC[C@H](C)Oc2ccc(NC(=O)Nc3ccc(C(F)(F)F)cc3)cc2C1=O,inactive
12,Cc1csc2nc(CNC(=O)c3cccc(C(F)(F)F)c3)cn12,inactive
13,O=C(NCC(=O)N(Cc1cccs1)C(C(=O)NC1CCCCC1)c1cccnc1)c1ccco1 (stereo unspecified),inactive
14,O=C(Nc1ccccc1Cl)N1C[C@H]2[C@@H](c3ccccc31)[C@@H](CO)N2Cc1ccccc1,inactive
15,COc1ccc(N2C(=O)CSC23C(=O)Nc2ccccc23)cc1 (stereo unspecified),inactive
16,C[C@@H]1CCCCO[C@H](CN(C)S(=O)(=O)c2ccc(Cl)cc2)[C@H](C)CN([C@H](C)CO)C(=O)c2cc(NS(C)(=O)=O)ccc2O1,inactive
17,C[C@H](CO)N1C[C@H](C)[C@@H](CN(C)Cc2ccc(C(F)(F)F)cc2)Oc2ccc(NC(=O)C3CCCCC3)cc2CC1=O,inactive
18,CC(C)(C)n1nnnc1C(c1cccnc1)N1CCN(c2ccccc2F)CC1 (stereo unspecified),inactive
19,N#Cc1ccc(C(=O)NCC(c2ccco2)N2CCCCC2)cc1 (stereo unspecified),inactive
20,CCOC(=O)c1sc(NCC2CCCO2)nc1C (stereo unspecified),inactive
21,Cc1noc(C)c1S(=O)(=O)Nc1cccc2c1O[C@@H](CN(C)S(C)(=O)=O)[C@@H](C)CN([C@H](C)CO)C2=O,inactive

row,SMILES,outcome
1,C[C@@H]1CN([C@@H](C)CO)C(=O)c2cccc(NC(=O)c3ccc(-c4nccs4)cc3)c2O[C@@H]1CN(C)Cc1ccc(C(F)(F)F)cc1,inactive
2,CC(C)(C)C(=O)Nc1ccc(C(=O)NCc2cccnc2)cc1,inactive
3,COc1cc(OC)cc(C(=O)NCc2cccnc2)c1,inactive
4,COc1cnc(N(C)C)nc1Sc1ccc(Cl)cc1,inactive
5,CCOC(=O)c1nnc(-c2ccc(C)cc2)nc1Sc1ccc(Cl)cc1,inactive
6,COc1ccc(S(=O)(=O)Nc2ccc3c(c2)C(=O)N([C@@H](C)CO)C[C@@H](C)[C@H](CN(C)S(=O)(=O)c2ccc(F)cc2)OCCCC[C@@H](C)O3)cc1,inactive
7,COc1ccc(C(=O)c2nc3c(n2O)CCCC3)cc1OC,inactive
8,Cc1ccc2nc(-c3cccc(NC(=O)c4ccc5c(c4)OCCO5)c3)oc2c1,inactive
9,Cc1ccc(-c2csc(-c3c[nH]c4ccccc34)n2)cc1,inactive
10,COc1ccc(-c2noc(CCCC(=O)NCCc3ccccc3)n2)cc1OC,inactive
11,CC(C)NC(=O)N(C)C[C@@H]1Oc2ccc(NC(=O)Nc3cccc4ccccc34)cc2CC(=O)N([C@@H](C)CO)C[C@@H]1C,inactive
12,O=C(NCC(=O)N(Cc1ccccc1)C(C(=O)NC1CCCCC1)c1ccco1)c1ccco1 (stereo unspecified),inactive
13,COc1ccc(CNC(=O)C2CCCN(S(=O)(=O)c3ccc4c(c3)CCCN4C(C)=O)C2)cc1 (stereo unspecified),inactive
14,COc1ccc(CNS(=O)(=O)c2ccc3c(c2)CCN3C(=O)C2CCC2)cc1,inactive
15,C[C@@H]1CCCCO[C@@H](CN(C)S(=O)(=O)c2ccc(Cl)cc2)[C@H](C)CN([C@@H](C)CO)C(=O)c2cc(NS(C)(=O)=O)ccc2O1,inactive
16,CC(C)COc1nc2ccccc2c(=O)n1OCC(=O)O,inactive
17,CC(C)C#Cc1ccc2c(c1)O[C@@H](CN(C)C(=O)C1CCC1)[C@@H](C)CN([C@@H](C)CO)S2(=O)=O,inactive
18,NNC(=O)c1nn(-c2ccc(Cl)cc2)cc1O,inactive
19,COc1ccc(-n2cnc3cc(NCc4cccs4)ccc32)cc1,inactive
20,C[C@H](CO)N1C[C@H](C)[C@@H](CN(C)Cc2ccc(Cl)c(Cl)c2)Oc2ccc(NC(=O)CCC(F)(F)F)cc2CC1=O,inactive
21,Cc1ccc(S(=O)(=O)n2nc(-c3ccco3)nc2SCc2ccccc2)cc1,inactive

row,SMILES,outcome
1,O=S(=O)(NCC1CCN(S(=O)(=O)c2ccccc2)CC1)c1ccccc1,inactive
2,CCOC(=O)[C@H]1[C@H]2COc3ccc(Cl)cc3[C@@H]2N2C(=O)c3ccccc3NC(=O)[C@@]12C,inactive
3,O=C(CNS(=O)(=O)c1ccc(Br)s1)N1CCN(c2ncccn2)CC1,inactive
4,Cc1nc2ccc(S(=O)(=O)NCC(=O)N3CCCC(C)C3)cc2s1 (stereo unspecified),inactive
5,C[C@H]1CN([C@@H](C)CO)C(=O)Cc2cc(NC(=O)CCC(F)(F)F)ccc2O[C@@H]1CN(C)Cc1ccc(Oc2ccccc2)cc1,inactive
6,COc1ccc(CNC(=O)CCOc2ccc(C(C)(C)C)cc2)cc1,inactive
7,COc1ccc(CCNC(=O)c2ccc(N3CCCC3=O)cc2)cc1,inactive
8,Cc1ccc(Cl)cc1NC(=O)COC(=O)CC1CC2CCC1C2 (stereo unspecified),inactive
9,COc1cccc(S(=O)(=O)N(C)C[C@H]2OCc3ccccc3-c3c(n(C)c4ccccc34)C(=O)N([C@H](C)CO)C[C@H]2C)c1,inactive
10,COc1ccc(CN(C)C[C@@H]2Oc3ccc(NS(=O)(=O)c4ccccc4)cc3CC(=O)N([C@H](C)CO)C[C@H]2C)cc1,inactive
11,CCOC(=O)N1CCN(C2CC(=O)N(c3ccc(Oc4ccccc4)cc3)C2=O)CC1 (stereo unspecified),inactive
12,CCOC(=O)N1CCN(c2ccccc2O)CC1,inactive
13,C[C@@H]1CN([C@H](C)CO)C(=O)c2cc(NS(C)(=O)=O)ccc2O[C@@H](C)CCCCO[C@@H]1CN(C)Cc1ccc(Cl)c(Cl)c1,inactive
14,COc1ccc(C(=O)N2C[C@H]3[C@@H](c4ccccc42)[C@@H](CO)N3Cc2ccccc2)cc1,inactive
15,CCN(CC)c1nc(C#N)cc(-c2ccc(OC)cc2)n1,inactive
16,C[C@H](CO)N1C[C@H](C)[C@@H](CN(C)C(=O)Nc2ccccc2)Oc2ncc(C#CC3CCCC3)cc2C1=O,inactive
17,C[C@H](CO)N1C[C@H](C)[C@@H](CN(C)C(=O)Nc2cccc3ccccc23)OCCCC[C@H](C)Oc2ccc(NC(=O)Nc3ccc4c(c3)OCO4)cc2C1=O,inactive
18,Cc1ccc(S(=O)(=O)Nc2ccc3c(c2)C(=O)N([C@H](C)CO)C[C@@H](C)[C@H](CN(C)Cc2ccc(Cl)c(Cl)c2)O3)cc1,inactive
